# Results published in PubChem BioAssay (Tox21).
# Inconclusive results are not listed. Calls of active or inactive are those of the source. Unless noted, calls follow the shape of the full dose curve.
# Biological target: Vitamin D3 receptor (Homo sapiens) (UniProt P11473)
# Test: qHTS assay to identify small molecule agonists of the vitamin D receptor (VDR) signaling pathway (AID 743222)
# Settings: HEK293T VDR-UAS-bla, beta-lactamase FRET ratio, 16 h; series mostly up to 63.5 µM
# Summary of the method: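 VDR-bla cells plated 4 h at 37 C, then exposed to compounds for 16 h at 37 C. Beta-lactamase reporter activity measured by fluorescence after 2 h room-temperature loading with LiveBLAzer B/G FRET substrate.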
# % is scaled to controls: 0 for no effect and ±100 for the full control effect.
# Vitamin D3 receptor (Homo sapiens), sequence (P11473 whole entry, looked up): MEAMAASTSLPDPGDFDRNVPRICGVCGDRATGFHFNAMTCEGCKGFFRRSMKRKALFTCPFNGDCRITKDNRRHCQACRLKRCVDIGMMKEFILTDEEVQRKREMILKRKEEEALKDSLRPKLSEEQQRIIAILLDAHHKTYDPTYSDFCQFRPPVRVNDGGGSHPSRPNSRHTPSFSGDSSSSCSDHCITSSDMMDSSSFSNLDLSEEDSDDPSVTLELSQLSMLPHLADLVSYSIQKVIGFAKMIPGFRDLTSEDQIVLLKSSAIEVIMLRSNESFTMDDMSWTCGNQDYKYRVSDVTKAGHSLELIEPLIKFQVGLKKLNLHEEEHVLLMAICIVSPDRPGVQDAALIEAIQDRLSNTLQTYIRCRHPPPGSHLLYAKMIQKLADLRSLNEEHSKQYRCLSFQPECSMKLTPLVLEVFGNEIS
row,SMILES,outcome
1,NC(Cc1c[nH]c2ccccc12)C(=O)O (stereo unspecified),inactive
2,CCCCC/C=C/CC(=O)OC,inactive
3,Cc1nc(C)nc(N2C[C@@H](C)N(c3ccnc([C@@H](C)O)n3)[C@@H](C)C2)n1,inactive

# Biological target: Vitamin D3 receptor (Homo sapiens) (UniProt P11473)
# Test: qHTS assay to identify small molecule antagonists of the vitamin D receptor (VDR) signaling pathway (AID 743223; active = well fitted inhibition curve with a large enough effect in the signal ratio in the repeat runs, not every such curve was filed as active; the % refers to the signal ratio)
# Settings: VDR-UAS-bla HEK293T, beta-lactamase FRET ratio, 16 h; series mostly up to 61 µM
# Summary of the method: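 Antagonist mode: compound added to VDR-bla cells alongside agonist 1alpha,25-dihydroxyvitamin D3 (3 nM final), incubation 16 h at 37C. Read-out is LiveBLAzer FRET fluorescence, 2 h at room temperature.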
SMILES,outcome,"activity change, negative = inhibition"
CCCCCC(=O)OCC,inactive,–
Cc1cc(C)cc([N+](=O)[O-])c1,inactive,–
FC(F)(F)/C(=N\OCC1OCCO1)c1ccc(Cl)cc1,inactive,–
CC(=O)N1CCN(c2ccc(O)cc2)CC1,inactive,–
CNC(=O)NC,inactive,–
OCCCCCCCl,inactive,–
C=CCOc1cc(Cl)ccc1C(=O)NCCN(CC)CC,inactive,–
CCOC(=O)OCC/C(SC(=O)OCC)=C(\C)N(C=O)Cc1cnc(C)nc1N,inactive,–
C=CCCCCCCCCCCC,–,4.12% [at 6.95 µM] (inactive)
Cc1c(C(C)C)c(=O)n(-c2ccccc2)n1C,inactive,–
Cc1ccc2c(c1)c1c3n2CCNC3CCC1 (stereo unspecified),inactive,–
Nc1ccc(C(=O)OCC(O)CO)cc1 (stereo unspecified),inactive,–
FC(F)(F)c1ccc(Cl)cc1Cl,inactive,–
CCOC(=O)CCc1ccccc1,inactive,–
CCOc1ccc(NC(=O)OC(C)C)cc1OCC,inactive,–
Cc1ccc(S(=O)(=O)NC(=O)NC2CCCCCCC2)cc1,inactive,–
NS(=O)(=O)c1cc2c(cc1Cl)NC(CC1CCCC1)NS2(=O)=O (stereo unspecified),inactive,–
CCCCC/C=C/CC(=O)OC,inactive,–
